Here are results for 19 compounds from the supplement of paper PMC13380429.

The test system of this assay is Vero E6 infected with SARS-CoV-2. Put plainly: inhibition of SARS-CoV-2 cytopathic effect; higher = more antiviral protection, active = above 15. To be noted: 48 h. In general terms: Damage to the host cells serves as the signal in cytopathic effect assays.

A number with no mark means an inactive call.

In the case of `CCCC[C@@]1(C2CCCC2)Cc2cc(OCCCC(=O)O)c(Cl)c(Cl)c2C1=O`, the “inhibition of SARS-CoV-2 cytopathic effect” value (shortened to “inhibition”) is, setting by setting: (1 nM) 2.56%; (8.33 nM) 0.21%; (100 nM) 0.81%; (833.33 nM) 2.21%; (10000 nM) 2.61%.
For `CCCC[C@@H](C=O)NC(=O)[C@H](CC(C)C)NC(=O)OCc1ccccc1` [calpeptin], in that order: -1.61%, -1.53%, -2.86%, 14.7% and 66.9% (active).
For `CO[C@H]1C[C@@H]2CC[C@@H](C)[C@@](O)(O2)C(=O)C(=O)N2CCCC[C@H]2C(=O)O[C@H]([C@H](C)C[C@@H]2CC[C@@H](O)[C@H](OC)C2)CC(=O)[C@H](C)/C=C(\C)[C@@H](O)[C@@H](OC)C(=O)[C@H](C)C[C@H](C)/C=C/C=C/C=C/1C` [sirolimus], in that order: -1.48%, -3.33%, -1.82%, -0.23% and -0.88%.
Take `CC1=C(CCC(=O)O)c2cc3[nH]c(cc4nc(cc5[nH]c(cc1n2)c(C)c5C(C)O)C(C)=C4C(C)O)c(C)c3CCC(=O)O` (stereo not given) [hematoporphyrin]: the “inhibition” value (1 nM) is 0.75%; the “inhibition” value (8.33 nM) was 5%; the “inhibition” value (100 nM) is 1.48%; the “inhibition” value (833.33 nM) was -0.76%; the “inhibition” value (10000 nM) was -6.32%.
On to `Nc1ccc(-c2ccc3ncc4ccc(=O)n(-c5cccc(C(F)(F)F)c5)c4c3c2)cn1` [torin-2], for which the “inhibition” value runs as follows: (1 nM) 0.99%; (8.33 nM) -0.26%; (100 nM) -2.28%; (833.33 nM) -4.78%; (10000 nM) -8.11%.
With `CC(OC(=O)NCC1(CC(=O)O)CCCCC1)OC(=O)C(C)C` (stereo not given) [gabapentin-enacarbil], the “inhibition” value is, setting by setting: (1 nM) -7.45%; (8.33 nM) -8.92%; (100 nM) -4.27%; (833.33 nM) -4.9%; (10000 nM) -8.44%.
As to `CCc1ccc2c(-c3cccc(Cl)c3)nc(=O)n(CC)c2n1`, the “inhibition” value was -1.8% (1 nM); 0.23% (8.33 nM); 1.37% (100 nM); -1.65% (833.33 nM); 0.57% (10000 nM).
On to `CC(C)Oc1ccc(-c2nn([C@@H](C)c3oc4ccc(F)cc4c(=O)c3-c3cccc(F)c3)c3ncnc(N)c23)cc1F`, for which the “inhibition” value (1 nM) was 1.54%; the “inhibition” value (8.33 nM) was 2.74%; the “inhibition” value (100 nM) is 0.14%; the “inhibition” value (833.33 nM) is 0.53%; the “inhibition” value (10000 nM) was -3.52%.
As for `Clc1ccc2c(c1)N=C(N1CCNCC1)c1ccccc1N2` [desmethylclozapine], the “inhibition” value runs as follows: (1 nM) 1.9%; (8.33 nM) 0.8%; (100 nM) 0.19%; (833.33 nM) 2.8%; (10000 nM) -4.43%.
In the case of `CC(C)N(CCNC(=O)CN1CCCC1=O)C(C)C` [pramiracetam], the “inhibition” value runs as follows: (1 nM) -3.32%; (8.33 nM) -1.27%; (100 nM) 0.57%; (833.33 nM) 3.04%; (10000 nM) 0.12%.
For the compound `CC[C@H](C)[C@@H]([C@@H](CC(=O)N1CCC[C@H]1[C@H](OC)[C@@H](C)C(=O)N[C@@H](Cc1ccccc1)c1nccs1)OC)N(C)C(=O)[C@@H](NC(=O)[C@H](C(C)C)N(C)C)C(C)C` [dolastatin-10], the “inhibition” value is -1.47% (1 nM); 0.79% (8.33 nM); -2.31% (100 nM); -3% (833.33 nM); 0.49% (10000 nM).
Take `Cc1c(NC(=O)OC[C@@H]2COCCN2)cn2ncnc(Nc3ccc4c(cnn4Cc4cccc(F)c4)c3)c12`: the “inhibition” value (1 nM) is 0.31%; the “inhibition” value (8.33 nM) is -2.14%; the “inhibition” value (100 nM) is -2.74%; the “inhibition” value (833.33 nM) is -8.47%; the “inhibition” value (10000 nM) is -10.8%.
For `CCCN1CC(NS(=O)(=O)N(CC)CC)CC2Cc3c(O)cccc3CC21` (stereo not given) [quinagolide], in that order: -1.57%, -0.18%, -0.29%, -13.8% and -6.37%.
Regarding `C#C[C@]1(OC(C)=O)CC[C@H]2[C@@H]3CCC4=CC(=O)CC[C@@H]4[C@H]3CC[C@@]21C` [norethindrone-acetate], the “inhibition” value is 0.09% (1 nM); 0.03% (8.33 nM); -1.33% (100 nM); 0.02% (833.33 nM); 1.02% (10000 nM).
For `CCCCCN(CCCOC)C(=O)[C@@H](CCC(=O)O)NC(=O)c1ccc(Cl)c(Cl)c1` [dexloxiglumide], the “inhibition” value (1 nM) was -5.32%; the “inhibition” value (8.33 nM) is -1.73%; the “inhibition” value (100 nM) is 2.58%; the “inhibition” value (833.33 nM) is -1.51%; the “inhibition” value (10000 nM) was 2.38%.
With `CCO[C@H]1O[C@@H]2O[C@@]3(C)CC[C@H]4[C@H](C)CC[C@@H]([C@H]1C)[C@@]24OO3` [artemotil], the “inhibition” value reads like this: (1 nM) -0.58%; (8.33 nM) -2.88%; (100 nM) 1.56%; (833.33 nM) 0.29%; (10000 nM) 1.11%.
`COc1cc(N2CCN(C)CC2)ccc1Nc1nccc(-c2cn(C)c3cnccc23)n1`: the “inhibition” value runs as follows: (1 nM) 0.14%; (8.33 nM) -0.24%; (100 nM) 2.63%; (833.33 nM) -0.7%; (10000 nM) 40.7% (active).
Regarding `COC(=O)[C@@H]1CC2=CC(=O)CC[C@]2(C)[C@@]23O[C@@H]2C[C@@]2(C)[C@@H](CC[C@@]24CCC(=O)O4)[C@H]13` [eplerenone], the “inhibition” value is 0.06% (1 nM); 2.8% (8.33 nM); 0.3% (100 nM); 1.53% (833.33 nM); 0.25% (10000 nM).
`Cc1cc(NS(=O)(=O)c2ccc(N)cc2)no1` [sulfamethoxazole]: the “inhibition” value is, setting by setting: (1 nM) 2.98%; (8.33 nM) 0.81%; (100 nM) 0.9%; (833.33 nM) 0.68%; (10000 nM) 0.81%.
